# Compound activity deposited in PubChem by National Center for Advancing Translational Sciences (NCATS).
# Rows were chosen to be rich in hits. Some 4.6% of all compounds tested hit in one or more screens of this group.
# TRHR ag = activates the human TRH receptor. activation, % at 2 µM. AID 493084. TRHR cells, calcium flux fluo-8, FDSS agonist mode. 0.18% of 360,000 active. P34981; further: 0% is about no effect
# Target sequence (P34981 whole entry, looked up): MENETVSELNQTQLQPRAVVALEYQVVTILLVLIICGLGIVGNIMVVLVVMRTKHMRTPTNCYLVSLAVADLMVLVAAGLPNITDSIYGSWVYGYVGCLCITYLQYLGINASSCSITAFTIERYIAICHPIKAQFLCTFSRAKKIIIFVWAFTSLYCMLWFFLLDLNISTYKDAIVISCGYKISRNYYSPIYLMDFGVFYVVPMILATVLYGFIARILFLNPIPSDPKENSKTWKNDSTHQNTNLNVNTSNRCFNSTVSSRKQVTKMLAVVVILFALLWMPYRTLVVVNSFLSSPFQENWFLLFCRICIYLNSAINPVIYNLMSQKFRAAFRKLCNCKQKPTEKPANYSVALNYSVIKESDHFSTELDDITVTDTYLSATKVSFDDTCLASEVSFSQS
#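 Fluo-8-loaded TRHR cells; 10 s baseline, compound added, kinetic Ca2+ fluorescence read 1/s, agonist mode.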
# D1 PAM = enhances dopamine response at the human D1 receptor; HEK293 TREx D1 cells, calcium flux, dopamine EC20 potentiation; 0.036% of 360,000 active; potentiation, % at 10 µM; in the data active means potentiation above about 30%; further: 0% is about no effect
# TRHR PAM = allosterically enhances the human TRH receptor; enhancement, % at 2 µM; TRHR cells, fluo-8 calcium fluorescence, EC20 TRH enhancement; 0.66% of 360,000 active; in the data active means enhancement above about 30%; further: 0% is about no effect
#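 Enhancer read-out: after compound pinning and an initial kinetic agonist-mode read, an EC20 of TRH (10 nM final) was injected and fluo-8 calcium signal (Ex 480/Em 530) followed at 1 s/cycle for 100 cycles in TRHR-expressing cells.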
# D1 antag = antagonists of human D1 dopamine receptor | P21728 | HEK293 TREx D1 cells, calcium flux, dopamine EC80; active compounds read low | activity change, negative = inhibition, % at 10 µM | 3.2% of 360,000 active | AID 504652; in the data active means activity change below about -30%; further: on the % scale 0 is the no-effect control and ±100 the full control effect
#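 Antagonism measured as reduced calcium response to an EC80 dopamine addition following 180 s compound pre-read; cells were inducible HEK293 Trex D1 plated overnight at 30 C, read kinetically at 1 cycle/sec.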
# D1 ag = activates the human D1 dopamine receptor; P21728; HEK293 T-REx D1 cells, calcium flux, agonist mode; activation, % at 2 µM; 1% of 360,000 active; AID 504660; further: 0% is about no effect
#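 Inducible HEK293 T-REx D1 cells, force-coupled to calcium signalling, were plated at 4000 cells/well with tetracycline and held overnight at 30 C. After no-wash calcium dye loading, compound-evoked calcium rise over 180 s flagged agonists.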
# * = called active by the depositor; · = no result given; ! = a repeat was not active. Unless noted, no stated cut-off is given here; in the data, active means activation above about 30%; inactive means the rest.
SMILES,TRHR ag,D1 PAM,TRHR PAM,D1 antag,D1 ag
CN1CCc2sc(NC(=O)Cc3ccccc3)c(C(=O)Nc3ccc(Cl)cc3)c2C1,1,-6,3,-53*,23
CCN(CC)C(=O)CSc1nnc(-c2cccs2)n1Cc1ccco1,0,-6,-1,-32*,3
CC(=O)NCCC1CCCCN1Cc1nc(Cc2cccc(C(F)(F)F)c2)no1 (configuration not stated),1,-8,0,-50*,1
COC(=O)N1C(=O)[C@](c2ccsc2)(C(C)C)N1C(=O)OC,0,-8,-6,-67*,2
O=C(Cn1cc(S(=O)(=O)Cc2ccccc2Cl)c2ccccc21)NCc1ccccc1Cl,2,8,24,3,8
COCCN(C(=S)Nc1ccccc1C)C(C)c1ccco1 (configuration not stated),0,-5,-1,-71*,3
Cc1ccsc1CCN1C(=O)N(c2ccc(F)cc2)C(=O)C1CC(=O)Nc1ccccc1 (configuration not stated),0,-4,-8,-30*,4
O=C(Cc1ccc(F)cc1)NCCc1csc(-c2cccc(F)c2)n1,0,2,5,13,0
CCOC(=O)COc1ccc(S(=O)(=O)Nc2ccc3c(c2)OCO3)cc1,-2,-11,-3,2,63*
Cc1noc(NS(=O)(=O)c2ccc(NC(=O)Nc3ccc(Cl)c(Cl)c3)cc2)c1C,1,-13,4,-47*,33*
CCC(=O)Nc1ccc2nc(SCCOc3ccc(C)cc3OC)sc2c1,1,0,-1,-22,9
CN1CCN(c2ccc(NC(=O)Cc3ccccc3)cc2)CC1,1,-22,-1,-39*,5
COc1ccc(C(=O)Nc2nnc(C)s2)cc1,-1,4,3,4,-1
COc1ccccc1NC(=O)Cn1c([N+](=O)[O-])cnc1C,0,1,-8,5,4
Cc1ccc(-c2nc3ccccc3n2C)o1,1,-12,-13,-15,3
CC(C)CN(CC(C)C)C(=O)Nc1ccc(F)cc1F,0,2,3,3,0
Cc1cc(C)c2c(c1)/C(=N/NS(=O)(=O)c1ccc(Br)cc1)CCC2,1,0,11,10,3
Cc1cc(NS(=O)(=O)c2cccs2)no1,0,-15,-1,-83*,1
O=C1Nc2ccccc2C(O)(C(=O)NCc2ccc3c(c2)OCO3)N1c1ccc(Cl)c(Cl)c1 (configuration not stated),7,4,-7,3,31*
CCCC(=O)NCCc1nc2ccccc2n1CC(=O)c1ccccc1,0,-1,-2,-12,0
O=C(O)CCc1cc(F)c(S(=O)(=O)N2CCN(S(=O)(=O)c3ccc4c(c3)OCCO4)CC2)cc1F,-2,2,10,12,1
Cc1cc(-c2ccc(C)c(S(=O)(=O)NCC3CCN(Cc4ccc(F)cc4)CC3)c2)on1,0,-7,1,-33*!,9
Cc1ccc(NC(c2nnc(-c3ccccc3)o2)c2ccccc2F)c([N+](=O)[O-])c1 (configuration not stated),0,-1,8,-4,-1
COc1ccc(-c2noc(CSc3nnc(-c4ccc(Cl)cc4)n3C)n2)cc1OC,-1,-3,0,-31*,-1
CC(=O)c1cccc(N(CC(=O)Nc2ccccc2C(=O)N2CCCC2)S(C)(=O)=O)c1,0,-1,55*,-9,5
SMILES,TRHR ag,D1 PAM,TRHR PAM,D1 antag,D1 ag
O=C(NC1=NCCS1)c1ccccc1Cl,0,-4,-2,-8,2
CC(=O)N1CCn2c3c(c4cc(C)ccc42)CCCC31 (configuration not stated),-1,-2,-18,-15,1
Cc1ccc(CNCC(O)(c2ccccc2)c2ccc(Cl)cc2)cc1 (configuration not stated),1,-4,0,18,19
CCOC(=O)C1CCN(C(=O)c2[nH]c3ccc(OC)cc3c2C)CC1,-2,1,-3,-67*,2
COc1cc(Cl)c(C)cc1NC(=O)c1cc2c(s1)-c1c(C)cccc1OC2,0,-4,-17,8,-1
CCOc1ccccc1NC(=O)c1c(NC(=O)c2cccc(C)c2)sc2c1CCC2,-2,0,-5,-14,-1
CCOc1ccc(N2CC(NC(=O)Cc3ccccc3)CC2=O)cc1 (configuration not stated),0,-1,-4,·,-2
COc1ccc(S(=O)(=O)N2CCCC(C(=O)Nc3ccc(OC)c(OC)c3)C2)cc1 (configuration not stated),0,-2,3,-31*,-1
CCc1ccc(N(C(=O)c2csnn2)C(C(=O)NC(C)(C)CC)c2ccccn2)cc1 (configuration not stated),-1,-5,-8,-66*,1
Cc1cccc(OCc2nnc(SCC(=O)Nc3cccc(C(=O)N4CCOCC4)c3)n2C)c1C,0,-2,4,-42*,2
O=C(CBr)N1CCc2ccccc2C(c2ccccc2)C1 (configuration not stated),-1,2,-8,-7,0
COc1ccc(CNCCC(c2ccc(F)cc2)c2ccc(OC)cc2)cc1 (configuration not stated),1,-5,8,4,34*
CN1CCC(N(C)S(=O)(=O)c2ccc(Cl)cc2)CC1,0,-1,35*,21,0
COc1ccc(N(CC(=O)Nc2cccc(OC)c2)S(=O)(=O)c2c(C)nn(C)c2C)cc1,0,3,6,0,2
COc1ccc(NC(=O)c2cc3nc(-c4ccc(Cl)c(Cl)c4)cc(C(F)(F)F)n3n2)c(OC)c1,0,0,7,-66*,-2
Cc1csc(SCc2nnc(-c3ccccc3Br)o2)n1,0,4,-7,23,4
O=C(NCCCN1CCN(c2ccccc2F)CC1)c1sc2ncccc2c1-n1cccc1,-1,-5,1,-38*,-1
CCC(=O)N(CCc1ccccc1)Cc1cc2cccc(C)c2[nH]c1=O,0,1,7,-43*,5
CCOc1ccc(-c2nonc2NC(=O)c2oc3c(C)c(C)ccc3c2C)cc1OCC,0,0,1,-7,-1
Cc1ccc(NC(=O)CSc2nc(-c3ccco3)cc(C(F)(F)F)n2)cc1,1,-7,-3,-35*,12
